Drawing on PubChem BioAssay (Tox21), this text covers Potency for 23 molecules.

A short description of assay [1]: qHTS assay to identify small molecule antagonists of the thyroid receptor (TR) signaling pathway - cell viability counter screen (AID 743064). Also: nearly all actives have a fitted effect of over 50% in size. Also: potency is read from the fitted curve at half-maximal effect. The essentials:
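In-well cytotoxicity read by CellTiter-Fluor (30 min, 37 C) following 23.5 h exposure of GH3 cells bearing a TRE-luciferase sensor. Compounds were added alongside 1 nM (final) T3 to drive TR transactivation.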
A general note: qHTS replaces the single test concentration by a dilution series.

Assay [2] in a line: qHTS assay to identify small molecule antagonists of the thyroid receptor (TR) signaling pathway (AID 743065). Also: nearly all actives have a fitted effect of over 55% in size. Also: potency is read from the fitted curve at half-maximal effect. The gist of the method: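 GH3.TRE-Luc rat pituitary cells carrying two TR response elements driving luciferase were plated for 4 h, given compound plus 1 nM T3 (final), and incubated 23.5 h at 37 C. ONE-Glo luminescence measured reporter inhibition; CellTiter-Fluor fluorescence tracked cytotoxicity.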

Assay [3] concerns thyroid hormone receptor (rat, GH3 cells). Put plainly: qHTS assay to identify small molecule agonists of the thyroid receptor (TR) signaling pathway (AID 743066; calls by dose curve; also: potency is read from the fitted curve at half-maximal effect).
A short description of assay [4]: qHTS assay to identify small molecule antagonists of the estrogen receptor alpha (ER-alpha) signaling pathway - cell viability counter screen (AID 743074; calls by dose curve;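 also: HEK293 cells carrying ER-alpha-UAS-bla reporter stimulated with 17beta-estradiol; nearly all actives have a fitted effect of over 45% in size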).
A short description of assay [5]: qHTS assay to identify small molecule antagonists of the estrogen receptor alpha (ER-alpha) signaling pathway using the BG1 cell line - cell viability counter screen (AID 743081).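 Also: compound given together with 17beta-estradiol as the ER stimulus; nearly all actives have a fitted effect of over 45% in size.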
The target in a further assay is Aromatase (Homo sapiens) (UniProt P11511). Put plainly: qHTS assay to identify aromatase inhibitors (AID 743083). Also: nearly all actives have a fitted effect of over 55% in size. Also: potency is read from the fitted curve at half-maximal effect.
Assay [6] deals with Estrogen receptor (Homo sapiens) (UniProt P03372). Put plainly: qHTS assay to identify small molecule agonists of the estrogen receptor alpha (ER-alpha) signaling pathway (AID 743075; calls by dose curve;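 also: HEK293 GripTite cells with ER-alpha and UAS-driven beta-lactamase reporter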).
Assay [7] in a line: qHTS assay to identify small molecule antagonists of the estrogen receptor alpha (ER-alpha) signaling pathway using the BG1 cell line (AID 743080; calls by dose curve;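 also: BG1 cells stimulated with 17beta-estradiol alongside compound; nearly all actives have a fitted effect of over 25% in size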). The gist of the method:
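After 5 days in phenol-red-free 10% charcoal-stripped FBS medium, BG1-Luc-4E2 cells were seeded, left 24 h at 37 C, co-treated with compounds and 17beta-estradiol for 21.5 h, then assayed for viability and luciferase.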

Assay [8] deals with Estrogen receptor (Homo sapiens) (UniProt P03372). Put plainly: qHTS assay to identify small molecule agonists of the estrogen receptor alpha (ER-alpha) signaling pathway using the BG1 cell line (AID 743079). Also: nearly all actives have a fitted effect of over 20% in size. Also: potency is read from the fitted curve at half-maximal effect. The following applies: BG1Luc4E2 cells, ERE-luciferase agonist, 22 h; activation: at 70.3 µM (top of the series).

Records with an inconclusive call do not appear. Active and inactive are the calls of the source. Unless noted, calls follow the shape of the dose curve; as a rule, active = well fitted curve in the direction sought with a large enough effect in the repeat runs; inconclusive = weak or mixed curves; inactive = no such curve, though single readings can be large; an effect the other way counts as inactive or inconclusive.

Chain of Estrogen receptor (Homo sapiens) (P03372 whole entry, looked up): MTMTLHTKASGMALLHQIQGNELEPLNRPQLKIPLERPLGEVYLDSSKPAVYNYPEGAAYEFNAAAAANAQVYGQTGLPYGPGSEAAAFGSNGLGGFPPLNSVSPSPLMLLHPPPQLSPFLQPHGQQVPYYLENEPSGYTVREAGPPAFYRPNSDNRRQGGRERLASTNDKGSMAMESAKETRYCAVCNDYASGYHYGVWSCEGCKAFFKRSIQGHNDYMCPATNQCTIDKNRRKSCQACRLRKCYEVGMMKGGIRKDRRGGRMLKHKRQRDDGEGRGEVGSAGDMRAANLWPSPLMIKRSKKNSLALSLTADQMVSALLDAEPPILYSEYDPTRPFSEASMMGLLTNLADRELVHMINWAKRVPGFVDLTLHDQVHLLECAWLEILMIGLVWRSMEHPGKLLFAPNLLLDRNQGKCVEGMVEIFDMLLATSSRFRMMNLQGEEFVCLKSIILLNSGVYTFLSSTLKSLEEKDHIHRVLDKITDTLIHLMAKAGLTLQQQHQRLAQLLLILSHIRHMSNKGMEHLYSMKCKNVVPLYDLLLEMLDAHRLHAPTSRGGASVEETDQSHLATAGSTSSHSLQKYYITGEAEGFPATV
Chain of Aromatase (Homo sapiens) (P11511 whole entry, looked up): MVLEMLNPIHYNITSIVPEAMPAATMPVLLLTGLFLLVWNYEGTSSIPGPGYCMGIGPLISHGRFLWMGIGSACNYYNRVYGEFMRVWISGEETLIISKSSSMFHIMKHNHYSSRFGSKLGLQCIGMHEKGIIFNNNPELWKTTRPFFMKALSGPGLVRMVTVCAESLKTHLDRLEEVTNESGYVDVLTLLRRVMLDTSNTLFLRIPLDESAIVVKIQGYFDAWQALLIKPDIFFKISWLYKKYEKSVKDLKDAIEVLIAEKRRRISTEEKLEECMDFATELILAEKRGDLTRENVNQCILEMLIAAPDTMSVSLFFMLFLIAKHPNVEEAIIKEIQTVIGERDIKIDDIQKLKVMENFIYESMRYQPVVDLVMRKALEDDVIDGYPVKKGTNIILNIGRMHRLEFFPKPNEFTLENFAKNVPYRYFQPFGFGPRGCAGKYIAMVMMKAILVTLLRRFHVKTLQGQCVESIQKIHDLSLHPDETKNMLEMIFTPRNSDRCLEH

On to `OC[C@@H](O)C(O)[C@H](O)CO`, for which the Potency result (in [1]; in assay [2]; in [3]; in assay [4]; in assay [5]; in the assay with Aromatase (Homo sapiens)) was “inactive” in each case.
For the molecule `CO[C@@]1(NC(=O)C2SC(=C(C(N)=O)C(=O)O)S2)C(=O)N2C(C(=O)O)=C(CSc3nnnn3C)CS[C@@H]21` (stereo partly drawn), the Potency result (in [1]; in [2]; in assay [3]; in assay [4]; in assay [5]; with Aromatase (Homo sapiens)) was “inactive” in each case.
`C[C@]12CC[C@@H]3c4ccc(OS(=O)(=O)O)cc4CC[C@H]3[C@@H]1CCC2=O`: the Potency result in [1], in [2], in [3], in [4] and in assay [5] was “inactive” in each case.
With `CN[C@@H]1[C@@H](O)[C@@H](O[C@@H]2[C@@H](O)[C@H](OC3OC(CN)=CCC3N)[C@@H](N)C[C@H]2N)OC[C@]1(C)O` (stereo partly drawn), the Potency entry (in assay [1]; in assay [2]; in assay [3]; in assay [4]; in assay [5]; in the assay with Aromatase (Homo sapiens)) was “inactive” in each case.
Turning to `CO[C@@H]1[C@@H](O[C@@H]2O[C@H](C)[C@@H](O[C@H]3C[C@@](C)(O)[C@@H](OC(=O)CC(C)C)[C@H](C)O3)[C@H](N(C)C)[C@H]2O)[C@@H](CC=O)C[C@@H](C)C(=O)/C=C/C2OC2C[C@@H](C)OC(=O)C[C@H]1OC(C)=O` (stereo partly drawn), the figures for the Potency in [1] and in assay [2] were 29.8 µM (active) and 23.7 µM (active), respectively. Further, the Potency entry (in assay [3]; in assay [4]; in assay [6]; in [7]; with Aromatase (Homo sapiens)) was “inactive” throughout.
With `C[C@]12C=CC(=O)C=C1CC[C@@H]1[C@@H]2[C@@H](O)C[C@@]2(C)[C@H]1CC[C@]2(O)C(=O)COC(=O)CCC(=O)O`, the Potency result (in [1]; in assay [2]; in assay [3]; in assay [4]; in [6]; in the assay with Aromatase (Homo sapiens)) was “inactive” in each case.
For `CCC(=O)OCC(=O)[C@@]1(OC(=O)CC)[C@H](C)C[C@H]2[C@H]3[C@H]([C@@H](O)C[C@@]21C)[C@@]1(C)C=CC(=O)C=C1C[C@H]3Cl`, the Potency result in assay [1], in [2], in assay [3], in [4], in [6] and in assay [5] was “inactive” each time. The Potency entry with Aromatase (Homo sapiens) is “inactive”.
Take `Cc1ccc(/C(=C\CN2CCCC2)c2cccc(/C=C/C(=O)O)n2)cc1`: the Potency result in assay [1], in assay [2], in [3], in [4] and in assay [5] was “inactive” in each case.
In the case of `CC(=O)OCC(=O)[C@@]1(O)[C@H](C)C[C@H]2[C@@H]3C[C@H](F)C4=CC(=O)C=C[C@]4(C)[C@H]3[C@@H](O)C[C@@]21C`, the Potency result in assay [1], in assay [2], in assay [3], in assay [4], in assay [6] and in assay [8] was “inactive” each time. Further, the Potency entry with Aromatase (Homo sapiens) was “inactive”.
On to `Nc1nc(=O)n([C@@H]2CS[C@H](CO)O2)cc1F`, for which the Potency result in assay [1], in assay [2], in [3], in [4] and in assay [5] was “inactive” throughout.
With `[O]=[Bi][O][Bi]=[O]`, the Potency entry (in [1]; in assay [2]; in assay [3]; in assay [4]; in assay [5]; in the assay with Aromatase (Homo sapiens)) was “inactive” each time.
Turning to `CCOC(=O)[C@H](CCc1ccccc1)N[C@H]1CCCN2CCC[C@@H](C(=O)O)N2C1=O`, the Potency entry (in assay [1]; in assay [2]; in assay [3]; in [4]; in assay [5]; with Aromatase (Homo sapiens)) was “inactive” in each case.
For `CC(=O)[C@@]1(O)CC[C@H]2[C@@H]3C=C(Cl)C4=CC(=O)CC[C@]4(C)[C@H]3CC[C@@]21C`, the Potency entry (in assay [1]; in assay [3]; in assay [4]; in [6]; with Aromatase (Homo sapiens)) was “inactive” each time. For the same molecule, the Potency in assay [2] and in assay [8] was 29.8 µM (active) in each case.
As for `C=C(NC(=O)C(=C)NC(=O)c1csc(C2=N[C@@H]3c4csc(n4)[C@H]4NC(=O)c5csc(n5)[C@H]([C@](C)(O)[C@@H](C)O)NC(=O)[C@H]5CSC(=N5)C(=CC)NC(=O)C([C@@H](C)O)NC(=O)c5csc(n5)[C@]3(CC2)NC(=O)[C@H](C)NC(=O)C(=C)NC(=O)[C@H](C)NC(=O)C([C@@H](C)CC)NC2C=Cc3c([C@H](C)O)cc(nc3C2O)C(=O)O[C@@H]4C)n1)C(N)=O` (stereo partly drawn), the Potency was 8.04 µM (active) in [1], 12.7 µM (active) in assay [2] and 5.69 µM (active) in [3]. Moreover, the Potency result (in assay [4]; in assay [8]; in assay [7]; with Aromatase (Homo sapiens)) was “inactive” each time.
For the molecule `COc1ccc(-c2noc(CC(=O)O)c2-c2ccc(OC)cc2)cc1`, the Potency entry (in assay [1]; in [2]; in assay [3]; in assay [4]; in assay [5]; in the assay with Aromatase (Homo sapiens)) was “inactive” each time.
For the molecule `CCCCCCCCCCCCCCCCCC(=O)OC[C@@H](O)[C@H]1OC[C@H](O)[C@H]1O`, the Potency entry (in assay [1]; in assay [2]; in assay [3]; in assay [4]; in assay [5]; with Aromatase (Homo sapiens)) was “inactive” each time.
Regarding `Cc1cc(Nc2ccccc2C(=O)O)ccc1Cl`, the Potency entry (in assay [1]; in assay [3]; in assay [4]; in assay [6]; in assay [7]; with Aromatase (Homo sapiens)) was “inactive” throughout. The Potency in assay [2] was 26.6 µM (active).
`CNC(=O)c1c(I)c(C(=O)NCC(=O)Nc2c(I)c(C(=O)O)c(I)c(C(=O)NCCO)c2I)c(I)c(N(C)C(C)=O)c1I`: the Potency result in assay [1], in assay [2], in [3], in assay [4] and in assay [5] was “inactive” each time.
For the molecule `C[C@H]1C[C@H]2[C@@H]3CCC4=CC(=O)C=C[C@]4(C)[C@@]3(F)[C@@H](O)C[C@]2(C)[C@@]1(O)C(=O)CCl`, the Potency entry in assay [1], in assay [2], in assay [3], in [4], in assay [6] and in [8] was “inactive” throughout. Further, the Potency result with Aromatase (Homo sapiens) was “inactive”.
Turning to `COc1ccc(CNCC(O)COc2ccc3[nH]c(=O)ccc3c2)cc1OC` (stereo not drawn), the Potency entry (in assay [1]; in assay [2]; in [3]; in [4]; in [5]; with Aromatase (Homo sapiens)) was “inactive” each time.
Regarding `CCCC(=O)O[C@]1(C(=O)COC(=O)CC)[C@@H](C)C[C@H]2[C@@H]3CCC4=CC(=O)C=C[C@]4(C)[C@@]3(F)[C@@H](O)C[C@@]21C`, the Potency result in assay [1], in [2], in [3], in assay [4], in [6] and in assay [8] was “inactive” throughout. Moreover, in the assay with Aromatase (Homo sapiens), the Potency result was “inactive”.
For `CC(C)(C)C1(O)CCN2CC3c4ccccc4CCc4cccc(c43)C2C1` (stereo not drawn), the results for the Potency (in assay [1]; in assay [2]; with Aromatase (Homo sapiens)) were 26.6 µM (active), 23.7 µM (active) and 29.8 µM (active), respectively. The Potency result in assay [3], in [4], in [6] and in [5] was “inactive” in each case.
As to `Cn1cc(NC(=O)c2cc(NC(=O)c3cc(NC=O)cn3C)cn2C)cc1C(=O)NCCC(=N)N`, the Potency entry (in assay [1]; in [2]; in assay [3]; in [4]; in assay [5]; with Aromatase (Homo sapiens)) was “inactive” in each case.
